From PubChem BioAssay (NCATS)
A number with no mark means an inactive call. Calls come from the whole dose curve; as a rule, active = well fitted curve in the direction sought with a large enough effect; inconclusive = small, poorly fitted or top-dose-only effect, or another doubt; inactive = no such curve, though single readings can be large or run the other way.

experiment: qHTS for compounds that reverse cellular toxicity of Amyloid beta (A-beta) peptide in yeast: LOPAC Validation Assay (AID 720559); conditions: yeast expressing A-beta; series mostly up to 46.1 µM; growth rescue, positive = activation: at the top concentration
From the text: The A-beta peptide is produced by the processing of the amyloid precursor protein (APP) by two proteases, beta and gamma secretases. […] A-beta42 is regarded as the most amyloidogenic form due to its hydrophobicity; however, precisely how A-beta42 induces neurotoxicity is unclear. To understand further this biology and its potential therapeutic implications for human neurodegenerative disease, a quantitative high-throughput screen for compounds that reverse the cellular toxicity of the A-beta peptide was developed.
A yeast based screen was used because it recapitulates the salient feature of protein mis-folding disorder accurately. This cell-based phenotypic screen provides a significant, unbiased advantage by letting the compounds and models inform us which proteins or pathways are most relevant. The ideal chemical candidates would therefore have activity in both our primary yeast and secondary neuronal toxicity assays, as well as in mouse models. They will be valuable tools for dissecting diverse protein homeostasis pathologies and could potentially become the focus for future pre-clinical development. For this […] assay, inhibition of A-beta rescues the toxic effect in the yeast cell, resulting in increase of signals.
NIH Chemical Genomics Center [NCGC]
NIH Molecular Libraries Probe Centers Network [MLPCN]
Assay Submitter (PI): Susan Lindquist, Whitehead Institute, Massachusetts Institute of Technology
[1] Vassar R,et al (1999). Beta-secretase cleavage of Alzheimer's amyloid precursor protein by the transmembrane aspartic protease BACE. Science. 286: 735-741.
[2] Yan R, et al (1999). Membrane-anchored aspartyl protease with Alzheimer's disease beta-secretase activity. Nature.
Two and a half microliter / well of yeast growth medium were dispensed in a 1536 assay plate. Compounds were pinned using the Kalypsys robotic system followed by addition of 2.5 uL / well yeast solution. The assay plates were incubated at 30 C. After 48 hr, the absorbance signal at 600 nm was obtained using the PerkinElmer ViewLux plate reader to assess yeast growth. The data was normalized to the positive control of an equimolar mixture of ferric chloride (FeCl3) and clioquinol and to the negative control DMSO.

SMILES	growth rescue, positive = activation [%]
C=C1C[C@@]23CC[C@H]4[C@@](C)(CCC[C@@]4(C)C(=O)O)[C@@H]2CC[C@]1(O)C3	1.22
Cc1nc(N=Nc2ccc(C(=O)O)cc2)c(COP(=O)(O)O)c(C=O)c1O	5.05
OC[C@H]1O[C@@H](n2cnc3cncnc32)[C@H](O)[C@@H]1O	0.855
C=CC1(C)CC(=O)C2(O)C(C)(O1)C(OC(C)=O)C(O)C1C(C)(C)CCC(O)C12C (stereo not given)	-6.17
Oc1cc2c(cc1O)C(c1ccccc1)CNCC2 (stereo not given)	-5.12
O=[N+]([O-])c1cccc2c(Br)[nH]nc12	-7.08
O=C(O)c1cccnc1C(=O)O	-12
NC/C=C\C(=O)O	-3.43
O=c1ccn([C@@H]2O[C@H](COP(=O)(O)OP(=O)(O)O)[C@@H](O)[C@H]2O)c(=O)[nH]1	3.48
O=C(O)/C=C/c1ccc(O)c(O)c1	0.926
CCCCS(=N)(=O)CC[C@H](N)C(=O)O (stereo not given in full)	-4.41
Cn1c(=O)c2[nH]c(C3CCCC3)nc2n(C)c1=O	-4.73
Cc1ccccc1/C=C/C1=NCCN1	-7.45
NC(Cc1cccc(-c2ccccc2CP(=O)(O)O)c1)C(=O)O (stereo not given)	-3.16
CSC(N)=NCCC[C@H](N)C(=O)O	0.962
C[C@]12C=CC(=O)C=C1CC[C@@H]1C2=CC[C@]2(C)[C@@H](C(=O)CN3CCN(c4cc(N5CCCC5)nc(N5CCCC5)n4)CC3)CC[C@@H]12	3.98
O=C(O)C1=CCCNC1	-8.57
CN(C)CCCc1cc(C(=O)Nc2ccc(-c3ccncc3)cc2)ccc1O	-1.8
NC(=O)c1ccccc1	-7.15
N[C@H](C(=O)O)[C@H]1C[C@@H]1C(=O)O	1.36

SMILES	growth rescue, positive = activation [%]
CCCCCC[C@@H]([C@@H](C)O)n1cnc2c(N)ncnc21	-0.743
C=CC[C@H](N)C(=O)O	-6.07
CCN1C(=O)C=CC1=O	-7.29
CN[C@H](CC(=O)O)C(=O)O	-8.54
CO/N=C(\C(=O)N[C@@H]1C(=O)N2C(C(=O)O)=C(CSc3nc(=O)c(O)nn3C)CSC12)c1csc(N)n1 (stereo not given in full)	3.53
Cc1cccc(C2CN(C)CCc3c2cc(O)c(O)c3Cl)c1 (stereo not given)	-5.4
N[C@@H](Cc1ccc(O)c(I)c1)C(=O)O	-2.45
O=[N+]([O-])c1cccc2cn[nH]c12	-3.96
COc1ccc(-c2cc3ncc(C)n3c(Nc3ncccc3C(N)=O)n2)cc1OC	0.466
C[N+](C)(C)CC=O	-0.417
Cn1c(=O)c2c(nc(/C=C/c3cccc(Cl)c3)n2C)n(C)c1=O	-0.866
Nc1nc2ccc(Cl)cc2c2nc(-c3ccco3)nn12	-13.9
CC[C@H](NC(=O)c1c(C)c(-c2ccccc2)nc2ccccc12)c1ccccc1	-12.2
NC(N)=NC(N)=Nc1cccc(Cl)c1	-1.76
N[C@H](C(=O)O)[C@H](Cc1ccccc1)C(=O)O	-1.02
Nc1ccc2c3c(cccc13)C(=O)NC2=O	0.0981
CC(N)=NCCCC[C@@H](N)C(=O)O	-12.1
CCCCC[C@H](CC(=O)NO)C(=O)N[C@H](C(=O)N1CCC[C@H]1CO)C(C)C	-9.04
Nc1ncnc2c1ncn2C1CCCC1	-1.97
Nc1ccc(-c2nc3ccc(-c4nc5ccc(N)cc5[nH]4)cc3[nH]2)cc1	-53.3
